# The list is not random: actives were taken first. Their share in the collection is about 11%.
# JMJD2A Tudor inh – qHTS Assay for Inhibitors of JMJD2A-Tudor Domain; 4.4% of 390,000 active; AlphaScreen JMJD2A-Tudor / H3K4me3 peptide binding; Potency, µM (highest dose often 114 µM), for the others: top-dose activity change, negative = inhibition, usual class: inhibitors; Lysine-specific demethylase 4A (Homo sapiens), O75164; further: on the % scale 0 is the no-effect control and ±100 the full control effect; nearly all actives have a fitted effect of over 50% in size
# Target sequence (O75164 whole entry, looked up, the tested form may be a part): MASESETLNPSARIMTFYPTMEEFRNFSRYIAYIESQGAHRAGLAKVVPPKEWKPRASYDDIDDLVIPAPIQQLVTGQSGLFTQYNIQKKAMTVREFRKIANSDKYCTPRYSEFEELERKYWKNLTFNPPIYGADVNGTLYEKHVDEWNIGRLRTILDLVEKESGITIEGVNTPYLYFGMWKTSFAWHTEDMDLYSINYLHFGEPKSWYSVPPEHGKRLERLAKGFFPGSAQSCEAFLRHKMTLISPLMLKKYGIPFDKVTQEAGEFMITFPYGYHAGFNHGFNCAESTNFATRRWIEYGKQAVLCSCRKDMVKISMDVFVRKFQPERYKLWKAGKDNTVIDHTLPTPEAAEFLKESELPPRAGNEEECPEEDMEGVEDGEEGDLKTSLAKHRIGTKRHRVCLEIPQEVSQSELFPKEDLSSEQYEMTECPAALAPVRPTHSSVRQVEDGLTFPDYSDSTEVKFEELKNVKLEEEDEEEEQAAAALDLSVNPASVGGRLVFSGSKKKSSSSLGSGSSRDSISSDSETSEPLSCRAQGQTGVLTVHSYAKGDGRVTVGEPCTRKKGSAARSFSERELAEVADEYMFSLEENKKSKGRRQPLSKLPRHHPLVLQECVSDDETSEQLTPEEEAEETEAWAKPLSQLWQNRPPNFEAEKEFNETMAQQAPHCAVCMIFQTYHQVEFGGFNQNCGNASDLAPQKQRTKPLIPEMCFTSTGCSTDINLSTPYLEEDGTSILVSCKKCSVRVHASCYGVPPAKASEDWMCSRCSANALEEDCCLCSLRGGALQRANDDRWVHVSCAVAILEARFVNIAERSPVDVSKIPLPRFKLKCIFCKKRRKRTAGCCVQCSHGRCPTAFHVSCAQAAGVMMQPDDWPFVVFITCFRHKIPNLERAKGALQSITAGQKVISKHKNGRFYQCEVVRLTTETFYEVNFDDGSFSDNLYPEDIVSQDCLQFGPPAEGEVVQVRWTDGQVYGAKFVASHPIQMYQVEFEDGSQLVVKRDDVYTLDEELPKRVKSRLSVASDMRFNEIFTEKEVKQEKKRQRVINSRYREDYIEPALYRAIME
# HP1b chromo inh – HTS for Inhibitors of HP1-beta Chromodomain Interactions with Methylated Histone Tails | 0.56% of 390,000 active | Potency, µM (series often up to 114 µM), inactives show at the highest dose activity change, negative = inhibition, actives largely listed as inhibitors | AID 540317, 2011 | AlphaScreen HP1-beta / biotin-H3K9me3 peptide binding; further: nearly all actives have a fitted effect of over 70% in size
#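 HP1-beta protein (50 nM final) preincubated 30 min at room temperature with biotinylated H3(1-18)K9me3 peptide (50 nM) in PBS pH 7.4, 0.01% Tween-20, then compound added for 30 min. AlphaScreen streptavidin donor/nickel chelate acceptor beads (10 ug/mL final), 30 min dark, luminescence read.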
# L3MBTL1 block – qHTS Assay for the Inhibitors of L3MBTL1 | AID 485360, 2010 | 0.66% of 230,000 active | AlphaScreen L3MBTL1–H3K9me1 peptide binding | Potency, µM (doses to about 57.1 µM), inactives show at the top dose activity, negative = inhibition, usual class: inhibitors | Lethal(3)malignant brain tumor-like protein 1 (Homo sapiens), Q9Y468; further: on the % scale 0 is the no-effect control and ±100 the full control effect; nearly all actives have a fitted effect of over 60% in size
#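 First, the protein-peptide complex forms for 30 min at room temperature (L3MBTL1 50 nM, biotinylated H3K9me1 peptide 75 nM). Next, compounds are pin-transferred and incubated 30 min. Finally, AlphaScreen beads are added and read after 30 min.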
# BAZ2B block – qHTS Assay for Inhibitors of BAZ2B; Bromodomain adjacent to zinc finger domain protein 2B (Homo sapiens), Q9UIF8; AlphaScreen BAZ2B-H3K14Ac peptide displacement; Potency, µM (highest dose often 114 µM), without a hit: top-dose activity change, negative = inhibition, actives largely listed as inhibitors; 4.4% of 360,000 active; AID 504333, 2011; further: on the % scale 0 is the no-effect control and ±100 the full control effect; nearly all actives have a fitted effect of over 60% in size
#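 AlphaScreen luminescence quantifies BAZ2B engagement of H3K14Ac peptide; the protein and biotinylated peptide are both at 50 nM final, buffer PBS pH 7.4 with 0.01% Tween-20, all steps at room temperature.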
# G9a block – qHTS Assay for Inhibitors of Histone Lysine Methyltransferase G9a; Histone-lysine N-methyltransferase EHMT2 (Homo sapiens), Q96KQ7; G9a H3K9 monomethylation, AlphaScreen, 2 h; Potency, µM (highest dose often 102 µM), for the others: top-dose activity, negative = inhibition, most hits filed as inhibitors; 8.8% of 350,000 active; AID 504332, 2011; further: on the % scale 0 is the no-effect control and ±100 the full control effect; nearly all actives have a fitted effect of over 75% in size
#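 Chemiluminescent proximity detection of H3K9 monomethylation, read after 10 min bead incubation in the dark. Reaction: 20 nM G9a, 500 nM biotin-H3K9 peptide, 20 uM SAM cofactor, 2 h, room temperature, following 15 min enzyme-compound preincubation.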
# * = called active by the depositor; ? = inconclusive; . = no result shown; [ ] = another dose, or the depositor's remark. The call rests on the fitted dose curve; in most records, active means well fitted inhibition curve with a large enough effect; inconclusive means small, poorly fitted or top-dose-only effect; inactive means no such curve, though single readings can be large or run the other way. Potency means the concentration at half of the fitted maximal effect.
SMILES,JMJD2A Tudor inh,HP1b chromo inh,L3MBTL1 block,BAZ2B block,G9a block
Cc1ccc(OCc2nc(-c3ccc(C(=O)NCCc4ccc(S(N)(=O)=O)cc4)cc3)oc2C)cc1,1%,47%,.,4%,7%[59 µM]
COc1ccc(/C=C/C(=O)c2ccccc2O)cc1CN1CCOCC1,?,-29%,.,?,?
CCOC(=O)c1sc(NC(=O)CSc2nnc(Cc3ccccc3)o2)c(C#N)c1C,56µM*,?,7%[11.4 µM],?,?
COc1ccc(-c2nsc(SCC(=O)NCC3CCCO3)n2)cc1 (stereo not given),-15%,22%,1%,-24%,7.9µM*
Cc1c(Cl)cccc1NC(=O)c1cc2nc(-c3ccc4c(c3)OCO4)cc(C(F)(F)F)n2n1,-12%,38%,.,0%,2%[59 µM]
O=C(CCn1cccc1)NCc1ccc2c(c1)OCO2,?,?,-13%,50µM*,?
NC1=NC(=O)/C(=C/c2cn(Cc3ccccc3)c3ccccc23)S1,-35%,1%,-20%,?,50µM*
C=CCNc1oc(Cc2cccc3ccccc23)nc1C#N,?,35%,.,50µM*,50µM*
COc1cc(OC)c(OC)cc1CNCc1ccc2c(c1)OCO2,50µM*,8%,-7%,-29%,45µM*
Cc1ccccc1OCC(=O)NCC(=O)OC(c1ccccc1)c1ccccc1,-2%[57.1 µM],19%[57 µM],.,.,.
COc1ccc(NC(=O)NC2CCCc3ccccc32)c(OC)c1 (stereo not given),-13%,23%,.,-19%,0%
Cc1nc(Nc2ccccc2)sc1C,?,-5%,-18%,?,13µM*
COc1ccc(CNC(=O)CCc2nnc3n(CC(C)C)c(=O)c4ccccc4n23)cc1,-9%,21%,.,-1%,0%[59 µM]
Cc1ccc(/C=C/C(=O)OCC(=O)NC(C)C)o1,-9%,6%,.,0%,45µM*
C=CCN(C(=O)CCC(=O)Nc1cc(C)on1)C(C(=O)NC1CCCC1)c1ccc(OC)cc1OC (stereo not given),-12%,-4%,.,7%,-11%
COc1ccc(-n2cccc2/C=C2/NC(=O)N(c3cccc(Cl)c3)C2=O)cc1,-8%,21%,-3%,-38%,?
Cc1cc2c(s1)c1cnn(Cc3c(F)ccc(F)c3F)c(=O)c1n2C,-5%,.,.,.,.
Cc1ccc(CC(=O)Nc2ccc(S(=O)(=O)Nc3ncccn3)cc2)cc1,-11%,37%,3%,5%,-18%
O=C(O)COCc1nc2ccccc2[nH]1,-27%,20%,8%,-20%,79µM*
O=C(N/N=C\c1ccc(F)cc1)c1csnn1,-19%,22%,-1%,-15%,1.6µM*
O=C(N/N=C/C=C\c1ccccc1[N+](=O)[O-])c1cc(-c2ccccc2)nc2ccccc12,-33%,17%,-16%,-31%,0%[59 µM]
O=C(NCc1ccccn1)C(=O)Nc1ccccc1,-18%,32%,10%,1%,-3%
COc1cc2cc3c(N)c(C(=O)NCc4ccco4)sc3nc2cc1OC,-22%,30%,-2%,-4%,28µM*
C=CCc1ccccc1OCc1nc2ccc(C)cc2[nH]1,8%,69%,.,-1%,9%[59 µM]
O=C(COC(=O)C1CC1)Nc1ncc(Cl)cc1Cl,?,-15%,?,?,?
SMILES,JMJD2A Tudor inh,HP1b chromo inh,L3MBTL1 block,BAZ2B block,G9a block
O=C(NC(=S)Nc1ccccc1N1CCCCC1)c1ccccc1,?,-24%,-1%,?,32µM*
CCN(C(=O)CSc1nc2ccccc2n1CC(=O)NCc1ccc(OC)cc1)c1ccccc1,-20%,15%,.,-37%,-8%[59 µM]
Cc1ccc(Cl)cc1NC(=O)c1ccc(-c2nc(CSc3ccccc3)c(C)o2)cc1,5%,37%,.,-11%,2%[59 µM]
Nc1nc(SCC(=O)Nc2cccc([N+](=O)[O-])c2)n[nH]1,-21%,-16%,-1%,.,.
Cc1ccc(NC(=O)CN2C(=O)S/C(=C\c3cc(C)n(-c4cccc(C(=O)O)c4)c3C)C2=O)cc1,56µM*,-13%,-29%,45µM*,.
COc1ccc(N2CCN(CCC(=O)c3ccc4ccccc4c3)CC2)cc1,?,-10%,.,?,10µM*
CCCCCCCCCCCCCCCCOCCOCCOCCOCCOCCOCCOCCOCCOCCOCCOCCOCCOCCOCCOCCOCCOCCOCCOCCOCCO,.,.,.,.,-5%[12.7 µM]
CCOC(=O)c1cc(S(=O)(=O)N2CCN(c3ccc(C)cc3C)CC2)[nH]n1,?,-2%[57 µM],.,50µM*,4µM*
N#Cc1ccc(C(=O)Nc2ccc(S(=O)(=O)NC3=NCCCCC3)cc2)cc1,-6%,18%,.,?,50µM*
O=C(CCc1n[nH]c(=O)[nH]c1=O)Nc1cccc([N+](=O)[O-])c1,?,24%,.,.,50µM*
O=S(=O)(c1ccc(F)cc1)N1CCN(c2nc(-c3cccs3)nc3ccccc23)CC1,-23%,13%,.,.,.
Cc1sc2c(c1C)c(=O)n(-c1cccc(C(F)(F)F)c1)c(=O)n2Cc1ccccc1C#N,-14%,50%,.,33%,24%[59 µM]
CCCN(C(=O)c1sc2nc3n(c(=O)c2c1C)CCCC3)c1ccccc1C,-30%,26%,.,?,?
C=CCn1c(C(C)NC(=O)c2ccccc2C)n[nH]c1=S (stereo not given),7.9µM*,44%,-11%,-4%,20µM*
Cc1c(NC(=O)Cc2cccs2)cccc1[N+](=O)[O-],-11%[57.1 µM],31%,-24%,50µM*,?
COc1ccc(N(CC(=O)Nc2cccc(C(C)=O)c2)S(=O)(=O)c2ccccc2)c(OC)c1,-12%,23%,.,?,3.2µM*
O=C(NCc1ccc(F)cc1)c1cc(-c2ccc(Cl)cc2)n[nH]1,-12%,26%,.,-4%,0%[59 µM]
O=C(O)c1ccc(CN2C(=O)c3cccc4c([N+](=O)[O-])ccc(c34)C2=O)cc1,?,5%,.,50µM*,45µM*
